Reference: ChEMBL document CHEMBL3988442, “University of Dundee, Small-Polar-MMV Screening Library” (2021)
For some assays here: Potency and affinity values are given separately.

What was measured:
Design in all cases: scale not given: direction of the effect not stated beside the values
[1] = biological target: Protein translocase subunit SecA (Escherichia coli (strain K12)) (UniProt P10408); test: Assay to Identify E. coli SecA ATPase Inhibitors; format: functional; details: 30 µM
[2] = biological target: T1, Ubiquitin-activating enzyme e1, putative (Leishmania donovani (strain BPK282A1)) (UniProt E9BSI1); test: Leishmania donovani Ubiquitin Activating Enzyme (LdE1); format: functional; details: 30 µM
T1 sequence (whole entry): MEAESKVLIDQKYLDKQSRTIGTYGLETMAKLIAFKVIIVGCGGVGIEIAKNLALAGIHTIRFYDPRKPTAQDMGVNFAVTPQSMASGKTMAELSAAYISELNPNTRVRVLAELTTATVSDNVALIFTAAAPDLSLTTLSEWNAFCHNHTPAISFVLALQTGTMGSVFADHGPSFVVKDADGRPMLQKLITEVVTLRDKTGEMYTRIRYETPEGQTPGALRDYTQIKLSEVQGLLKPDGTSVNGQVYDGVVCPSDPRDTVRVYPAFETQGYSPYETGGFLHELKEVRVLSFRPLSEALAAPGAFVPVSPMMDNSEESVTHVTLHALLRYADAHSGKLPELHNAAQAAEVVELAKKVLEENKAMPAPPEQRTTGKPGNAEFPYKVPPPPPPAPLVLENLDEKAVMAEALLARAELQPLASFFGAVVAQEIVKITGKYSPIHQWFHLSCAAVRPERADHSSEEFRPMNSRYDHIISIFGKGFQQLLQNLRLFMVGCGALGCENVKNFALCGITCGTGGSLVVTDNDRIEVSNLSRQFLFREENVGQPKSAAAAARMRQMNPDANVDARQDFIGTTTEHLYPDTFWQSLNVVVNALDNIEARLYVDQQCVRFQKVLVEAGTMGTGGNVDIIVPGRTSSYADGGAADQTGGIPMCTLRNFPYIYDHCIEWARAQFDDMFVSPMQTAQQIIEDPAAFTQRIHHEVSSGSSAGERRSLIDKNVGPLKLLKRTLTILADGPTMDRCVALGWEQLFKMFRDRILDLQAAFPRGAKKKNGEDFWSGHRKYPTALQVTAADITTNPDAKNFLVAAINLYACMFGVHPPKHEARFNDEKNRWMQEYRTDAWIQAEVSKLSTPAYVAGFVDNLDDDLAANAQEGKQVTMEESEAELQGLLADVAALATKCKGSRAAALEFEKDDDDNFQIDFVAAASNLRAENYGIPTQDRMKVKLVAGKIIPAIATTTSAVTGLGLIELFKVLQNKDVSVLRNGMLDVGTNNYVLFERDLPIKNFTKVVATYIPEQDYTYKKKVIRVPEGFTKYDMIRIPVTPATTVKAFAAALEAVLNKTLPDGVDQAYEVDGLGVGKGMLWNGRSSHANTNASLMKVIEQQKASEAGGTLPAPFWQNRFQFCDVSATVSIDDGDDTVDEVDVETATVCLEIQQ

[3] = biological target: AMP-activated protein kinase, AMPK (Homo sapiens) (UniProt P54646+O43741+P54619+Q9UGJ0+Q9Y478+Q13131+Q9UGI9); test: AMP-dependent Kinase enzyme assay. An in vitro enzyme assay that detects ADP turnover that is directly proportional to AMPK activity. This uses naive AMPK that is activated during the assay with MK-8722; format: functional; details: 30 µM
[4] = biological target: Sialic acid-binding Ig-like lectin 9 (Homo sapiens) (UniProt Q9Y336); test: Hs-Siglec9 ALPHAscreen SOP 20170721; details: 10 µM
Trypanosoma cruzi = test: Trypanosoma cruzi phosphomannomutase and mannose-1-phosphate guanylyltransferase assay; format: functional; details: 10 µM
[5] = biological target: T2, Arginase-2, mitochondrial (Homo sapiens) (UniProt P78540); test: in vitro enzyme assay to detect the production of urea directly proportional to the activity of Arginase II; format: functional; details: 33.3 µM; note: in the data most compounds retested in dose-response had high values
T2 sequence (whole entry): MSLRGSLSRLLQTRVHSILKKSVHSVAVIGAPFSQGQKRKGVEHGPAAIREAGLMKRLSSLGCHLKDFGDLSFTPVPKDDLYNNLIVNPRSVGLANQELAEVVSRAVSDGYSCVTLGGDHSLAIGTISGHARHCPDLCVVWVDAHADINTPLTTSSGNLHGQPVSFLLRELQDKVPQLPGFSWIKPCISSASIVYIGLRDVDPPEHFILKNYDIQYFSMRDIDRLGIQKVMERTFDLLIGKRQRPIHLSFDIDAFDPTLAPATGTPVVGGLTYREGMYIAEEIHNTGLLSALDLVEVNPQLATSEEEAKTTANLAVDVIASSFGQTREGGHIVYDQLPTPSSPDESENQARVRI

[6] = biological target: T3, Proteasome subunit beta (Trypanosoma cruzi) (UniProt O96673); test: Trypanosoma cruzi proteasome chymotrypsin-like activity (TcProtChymo) assay.; note: in the data most compounds retested in dose-response had high values; format: functional; details: 9.37 µM
T3 sequence (whole entry): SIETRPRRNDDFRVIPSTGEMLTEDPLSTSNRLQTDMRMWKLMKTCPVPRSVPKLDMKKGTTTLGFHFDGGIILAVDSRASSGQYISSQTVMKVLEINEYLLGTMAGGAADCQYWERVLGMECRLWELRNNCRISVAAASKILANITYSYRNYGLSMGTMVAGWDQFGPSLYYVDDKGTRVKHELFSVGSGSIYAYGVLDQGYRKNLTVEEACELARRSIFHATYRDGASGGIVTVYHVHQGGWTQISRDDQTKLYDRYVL

Homo sapiens = species: Homo sapiens; test: To identify inhibition of the IFN signalling (Jak-Stat) pathway via expression of an eGFP reporter gene under the control of an IFN-stimulated response element (ISRE) containing MxA promoter.; format: functional; details: 30 µM
[7] = biological target: T4, Tyrosyl-tRNA synthetase, putative (Trypanosoma cruzi (strain CL Brener)) (UniProt Q4DSP6); test: Trypanosoma cruzi tyrosyl tRNA synthetase (TcYRS) _High Tyrosine SOP; format: functional; details: 30 µM; note: in the data most compounds retested in dose-response had high values
T4 sequence (whole entry): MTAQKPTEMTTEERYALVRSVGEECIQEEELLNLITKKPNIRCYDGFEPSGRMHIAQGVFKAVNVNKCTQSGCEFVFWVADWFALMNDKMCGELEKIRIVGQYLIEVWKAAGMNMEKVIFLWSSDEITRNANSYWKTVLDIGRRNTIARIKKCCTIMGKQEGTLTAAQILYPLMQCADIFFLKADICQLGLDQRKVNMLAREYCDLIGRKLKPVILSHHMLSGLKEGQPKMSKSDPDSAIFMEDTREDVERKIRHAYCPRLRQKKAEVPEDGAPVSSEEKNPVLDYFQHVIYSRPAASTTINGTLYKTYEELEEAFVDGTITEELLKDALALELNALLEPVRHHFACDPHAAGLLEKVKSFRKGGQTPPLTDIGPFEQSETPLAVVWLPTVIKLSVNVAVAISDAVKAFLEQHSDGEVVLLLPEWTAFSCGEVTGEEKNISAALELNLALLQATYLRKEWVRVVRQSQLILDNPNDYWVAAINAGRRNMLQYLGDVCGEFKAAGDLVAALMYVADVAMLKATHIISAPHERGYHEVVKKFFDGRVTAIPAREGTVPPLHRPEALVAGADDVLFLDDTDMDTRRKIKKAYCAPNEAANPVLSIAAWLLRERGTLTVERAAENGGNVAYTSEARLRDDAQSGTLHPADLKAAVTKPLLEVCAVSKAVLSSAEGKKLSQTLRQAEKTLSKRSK

[8] = biological target: T4, Tyrosyl-tRNA synthetase, putative (Trypanosoma cruzi (strain CL Brener)); test: Trypanosoma cruzi tyrosyl tRNA synthetase (TcYRS) SOP; format: functional; details: 30 µM
[9] = biological target: Chromo domain-containing protein 1 (Saccharomyces cerevisiae (strain ATCC 204508 / S288c) (Baker's yeast)) (UniProt P32657); test: ScCHD-1 Enzyme Inhibition Assay; format: functional; details: 30 µM; note: in the data most compounds retested in dose-response had high values
Sequence of Chromo domain-containing protein 1 (Saccharomyces cerevisiae (strain ATCC 204508 / S288c) (Baker's yeast)) (P32657 whole entry, the tested form may be a part): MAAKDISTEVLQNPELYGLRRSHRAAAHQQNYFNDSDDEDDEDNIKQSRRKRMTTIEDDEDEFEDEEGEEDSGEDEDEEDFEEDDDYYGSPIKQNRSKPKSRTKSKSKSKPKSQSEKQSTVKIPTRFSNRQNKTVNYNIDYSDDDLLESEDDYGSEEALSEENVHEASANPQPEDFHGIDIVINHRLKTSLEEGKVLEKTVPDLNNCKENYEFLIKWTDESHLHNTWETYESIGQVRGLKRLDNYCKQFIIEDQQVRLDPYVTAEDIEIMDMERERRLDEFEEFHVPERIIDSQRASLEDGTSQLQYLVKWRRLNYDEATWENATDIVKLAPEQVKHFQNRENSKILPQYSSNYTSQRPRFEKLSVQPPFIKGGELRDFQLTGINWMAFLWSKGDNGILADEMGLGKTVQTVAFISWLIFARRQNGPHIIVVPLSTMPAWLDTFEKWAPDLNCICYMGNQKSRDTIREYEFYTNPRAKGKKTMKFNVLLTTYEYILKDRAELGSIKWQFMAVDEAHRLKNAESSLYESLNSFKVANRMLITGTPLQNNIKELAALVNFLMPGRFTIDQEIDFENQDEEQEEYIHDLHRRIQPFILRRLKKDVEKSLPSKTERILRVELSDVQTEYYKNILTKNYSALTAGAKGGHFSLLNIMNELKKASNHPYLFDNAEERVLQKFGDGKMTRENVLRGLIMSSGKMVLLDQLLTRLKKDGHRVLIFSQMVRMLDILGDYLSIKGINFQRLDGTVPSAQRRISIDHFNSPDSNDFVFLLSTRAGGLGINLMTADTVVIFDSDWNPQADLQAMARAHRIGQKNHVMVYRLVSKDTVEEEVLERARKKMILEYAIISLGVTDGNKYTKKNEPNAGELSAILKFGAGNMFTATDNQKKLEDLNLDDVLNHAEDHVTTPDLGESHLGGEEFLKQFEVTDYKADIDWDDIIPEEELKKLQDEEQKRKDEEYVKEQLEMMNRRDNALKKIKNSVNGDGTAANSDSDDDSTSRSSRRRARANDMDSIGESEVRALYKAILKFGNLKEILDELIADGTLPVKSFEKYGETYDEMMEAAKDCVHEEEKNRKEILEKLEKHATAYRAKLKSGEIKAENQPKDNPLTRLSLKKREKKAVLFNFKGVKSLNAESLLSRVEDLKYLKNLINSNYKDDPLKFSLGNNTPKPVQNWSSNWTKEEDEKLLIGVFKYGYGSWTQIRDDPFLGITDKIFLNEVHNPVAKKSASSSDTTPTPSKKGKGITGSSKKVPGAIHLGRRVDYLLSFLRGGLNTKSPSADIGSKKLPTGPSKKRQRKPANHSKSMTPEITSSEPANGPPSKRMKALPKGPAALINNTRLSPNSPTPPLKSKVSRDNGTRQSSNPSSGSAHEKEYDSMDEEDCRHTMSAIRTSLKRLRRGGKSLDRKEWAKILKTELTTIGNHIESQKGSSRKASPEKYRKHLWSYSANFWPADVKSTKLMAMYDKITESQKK

Sequence of Protein translocase subunit SecA (Escherichia coli (strain K12)) (P10408 whole entry): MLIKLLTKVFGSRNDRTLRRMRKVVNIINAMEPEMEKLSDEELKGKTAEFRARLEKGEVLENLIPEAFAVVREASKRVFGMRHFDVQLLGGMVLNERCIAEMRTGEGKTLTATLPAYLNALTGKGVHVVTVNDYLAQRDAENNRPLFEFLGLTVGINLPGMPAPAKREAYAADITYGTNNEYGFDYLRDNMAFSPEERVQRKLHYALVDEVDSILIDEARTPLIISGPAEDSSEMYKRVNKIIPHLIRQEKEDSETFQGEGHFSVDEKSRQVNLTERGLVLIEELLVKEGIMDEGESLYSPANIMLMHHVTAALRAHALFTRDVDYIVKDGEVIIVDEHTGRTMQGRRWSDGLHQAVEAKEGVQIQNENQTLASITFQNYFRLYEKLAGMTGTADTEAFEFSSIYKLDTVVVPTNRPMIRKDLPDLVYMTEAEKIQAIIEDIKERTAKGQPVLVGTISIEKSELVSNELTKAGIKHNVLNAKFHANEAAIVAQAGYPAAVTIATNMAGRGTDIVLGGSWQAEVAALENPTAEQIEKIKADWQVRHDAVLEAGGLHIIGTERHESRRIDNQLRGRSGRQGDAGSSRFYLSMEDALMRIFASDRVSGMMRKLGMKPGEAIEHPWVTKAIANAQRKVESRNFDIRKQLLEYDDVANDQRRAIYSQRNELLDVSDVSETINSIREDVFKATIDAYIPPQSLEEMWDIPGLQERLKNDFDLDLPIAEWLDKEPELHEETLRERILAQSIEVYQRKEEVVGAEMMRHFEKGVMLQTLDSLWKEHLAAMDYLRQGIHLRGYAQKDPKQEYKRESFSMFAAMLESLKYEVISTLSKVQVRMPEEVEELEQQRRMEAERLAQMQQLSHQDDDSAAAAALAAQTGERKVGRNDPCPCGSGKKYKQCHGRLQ
Sequence of Sialic acid-binding Ig-like lectin 9 (Homo sapiens) (Q9Y336 whole entry): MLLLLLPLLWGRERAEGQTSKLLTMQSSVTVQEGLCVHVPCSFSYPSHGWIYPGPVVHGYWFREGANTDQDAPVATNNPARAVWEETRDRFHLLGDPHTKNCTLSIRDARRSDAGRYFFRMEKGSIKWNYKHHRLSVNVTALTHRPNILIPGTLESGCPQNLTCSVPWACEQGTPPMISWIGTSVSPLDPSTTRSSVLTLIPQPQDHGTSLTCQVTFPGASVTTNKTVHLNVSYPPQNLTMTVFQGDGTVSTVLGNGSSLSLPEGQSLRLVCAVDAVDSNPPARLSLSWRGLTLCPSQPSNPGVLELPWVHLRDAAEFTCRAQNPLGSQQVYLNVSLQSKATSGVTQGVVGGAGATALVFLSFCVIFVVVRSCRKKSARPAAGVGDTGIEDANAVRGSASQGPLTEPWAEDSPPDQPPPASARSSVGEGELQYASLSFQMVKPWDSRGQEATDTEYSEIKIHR

Row | Structure (SMILES) | Percent Effect [1] [%] | Percent Effect [2] [%] | Percent Effect [3] [%] | Percent Effect [4] [%] | Percent Effect (Trypanosoma cruzi) [%] | Percent Effect [5] [%] | Percent Effect [6] [%] | Percent Effect (Homo sapiens) [%] | Percent Effect [7] [%] | Percent Effect [8] [%] | Percent Effect [9] [%]
1 | Cc1cc(C[C@@H]2COC[C@@H]2NC(=O)CN2CCCN(C)CC2)on1 | -3.19 | 16.4 | 2.04 | 6.47 | 6.27 | 4.54 | 13.3 | 4.37 | 8.6 | -55 | -6.96
2 | CN1C(=O)C(C)(C)COc2cc(NS(=O)(=O)Cc3ccccc3)ccc21 | -1.91 | 16.4 | -12.8 | -8.62 | 3.72 | -2.73 | 15.6 | 57.7 | 7.53 | 12.5 | -6.62
3 | O=C(NCCN1CCOCC1)NCC(O)c1cccc(F)c1 (stereo not given) | -4.85 | 16.2 | -10.5 | 13.6 | 5.75 | -6.01 | 4.68 | 10.8 | 5.42 | 11.1 | -10.8
4 | NCC1Cn2nnc(-c3cccc(F)c3)c2CO1 (stereo not given) | -1.49 | -20.8 | 2.11 | 0.572 | 8.75 | -1.38 | 7.99 | -8.6 | 3.23 | 3.7 | -4.31
5 | COc1c(C2CCCN2C(=O)c2cccc(C(N)=O)c2)c(C)nn1C (stereo not given) | -6.26 | 10.4 | 7.89 | -11.9 | -5.19 | -2.32 | 3.96 | 17.6 | 0 | 2.35 | -17.8
6 | CN(C)C(C(=O)N1CCCC1)c1ccccc1F (stereo not given) | -2.84 | 1.39 | 3.5 | -3.25 | -5.54 | 5.3 | 4.74 | -1.68 | 3.16 | 2.56 | -0.0422
7 | COCCN1CCN(C(=O)C2CC=CC2)Cc2cccnc21 | -4.04 | 8 | 10.1 | 4.75 | 7.14 | -55.4 | 10.4 | -18.4 | 3.12 | 17.5 | -7.24
8 | COc1ccc(COCC(O)CNC(=O)c2cccnc2)cc1 (stereo not given) | -2.83 | 3.8 | 0.844 | -5.42 | -7.08 | -5.38 | 8.75 | 2.64 | 1.04 | 0 | -14.1
9 | O=C(O)CCc1cc2n(n1)CCCN(C(=O)c1ccc3cc[nH]c3c1)C2 | -2.97 | 16.2 | -5.19 | 10.7 | 4.05 | 10.5 | 11.9 | -2.64 | 7.94 | 17.1 | -3.38
10 | Cc1nc(C2CCCCN2C(=O)c2ccccc2)ncc1C(=O)N(C)C (stereo not given) | 0.833 | -5.33 | 7.56 | 0.633 | -1.97 | 4.89 | 0.0881 | 10.8 | 1.06 | 1.28 | 0.34
